For 40 sequences, PBM binding z-score results are on record in the supplement of paper PMC6555819.

The test system of this test is VDR:RXRa (NR concentration 270 nM, RXRa partner concentration 90 nM). As to the kind of experiment: PBM binding z-score (relative to random genomic background probes); higher = stronger binding; sequences stand for … in GC…GCGATTGACAGCGTAGAATGAAGG
The method, then:
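Protein-binding microarray (Agilent 4x180K custom design, double-stranded 60-nt probes: 5' GC cap, 34-nt variable region, 24-nt constant primer region; full probe sequence given). Purified or IVT nuclear receptor:RXRα heterodimers (3:1 NR:RXRα, mostly 270:90 nM) or homodimers were incubated for 1 h in PBS with 2% milk and no ligand, then detected with Alexa488 antibodies. Fluorescence from o1-orientation probes (~5 replicates averaged) was converted to z-scores against 500 random hg19 background probes. Variable regions are seed direct-repeat (DR0–DR5) sites, all their single-nucleotide variants and half-site ablations.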
Sequence ATATGTAGGTTACATGCGGGTCATTCAGGCTATG showed a PBM binding z-score of 3.78.
Then TAGCCTAGGACATGCGGGCCAGTATAGTGTCGGC, with -0.777.
Sequence TCTGCTATGTCAACGATGGTCAGCTAATCTGCTA returned a PBM binding z-score of -0.405.
Then ATCGAAAGGTCGTGAAGTGAGTATACAGAAAGGC, with 3.26; and CTATGTAGGTTGAGGGGGTCATTCAGTTTGAAAG, with 7; and CTATGTAGGGTAAGGGGGTCATTCAGTTTGAAAG, with 7.01.
Then CCTAGCAGGCCACGGTCACTCAAGCATTTCGCTT, with -0.261; and CGAAGTAGGTCACCAGGACAGTGAAGAGGTTGGA, with 2.07; and GCTTACGGGTCAAAGGTTACAGCATGAATAGAAT, with 5.69.
With TCTAGTTGGTCATGGAGGTCACACACGACGGGTA, the PBM binding z-score amounted to 5.98.
Then ATCGAAAGGTCGAAGGTGAGTACACCCACCCGAA, with 3.97; and TCTAGTTGGTCACGGGGGTCACACACGACGGGTA, with 6.57.
Then CCCACTGGGGCAAAGGTTACCATACTCAGTACGA, with 1.61; and ATATGTAGGTTAGGGTCGTTCAGAAAGTAGGGAA, with 2.57.
The sequence GGAACGGGGGCAAGTTGATAGCAGAGTTTGATGG had a PBM binding z-score of 3.44.
With ACTAGAAGGCCAAGGGTCACTCAAGATTAGTCCG, the PBM binding z-score was determined as 3.26.
Then GATCCAGGGTCAGCTAGAGGCCAGAGTATGGAAA, with 3.16.
Then TCGAGTAGGTTACCGGGGCATTCAGGGATGAAGA, with 0.816; and TCGAGTAGGTTACGCGGGCATTCAGGGATGAAGA, with -0.157; and ATATGTAGGTTAGGGTAATTCAGAAAGTAGGGAA, with 1.09.
Then CGAACTAGGTCACCAGGTCAGTGAAGAGGTTGGA, with 3.92; and CGTCAAAGTTCAACTAAGTTAACGTAAAGCACGC, with 5.16.
As for CGAACTAGGTCAAAGTACAGTGAAAGGCGACGTA, the PBM binding z-score is 1.84.
Turning to CGAACTAGGTCACCAGGACAGTCAAGAGGTTGGA, the PBM binding z-score came out at 2.18.
Then CGAAATAGGTCAAAGGACAGTGAAAGGCGACGTA, with 2.5; and CCGAGTAGGGTACGAGGGGGCATTCAGTGCGAAT, with 4.33; and ATATGGAGGTTAAGGGTCATTCAGGTTGGTTCGC, with 6.32.
Sequence ATATGTAGGTTAGGGTCAATCAGAAAGTAGGGAA came in with a PBM binding z-score of 3.8.
For the sequence TCGAGTAGGTTACGGGAGCATTCAGGGATGAAGA, the PBM binding z-score came out at 0.0873.
In the case of AATACAGGGTCGCTAGGCCAGAGTAGGTACGAAT, the PBM binding z-score amounted to 0.828.
Then TCGAGTAGGTTTCGGGGGCATTCAGGGATGAAGA, with 2.7; and CCGAGTAGGTTACGAGCGGGCATTCAGTGCGAAT, with 0.355; and CCGAGCAGGTTACGAGGGGGCATTCAGTGCGAAT, with 5.27.
Regarding GCTGCTAGGTCGACTGATGGTCAGCTAAAGCTCG, the PBM binding z-score is -0.493.
TCGAGTTGGTTACGGGGGCATTCAGGGATGAAGA had a PBM binding z-score of 3.63.
Then TCGAGTAGGTTACGGGGGGATTCAGGGATGAAGA, with 3.28; and CAATGTAGGTTAAGGGGGTCATTCAGTTTGAAAG, with 7.74; and CGTCCAAGGGCAGCAGGTCAGTGAAAGCGACGTG, with 0.17.
Then ATATGTACGTTAGGGTCATTCAGAAAGTAGGGAA, with 4.24.
Regarding TCGAGTAGGTTACGTGGGCATTCAGGGATGAAGA, the PBM binding z-score amounted to 0.00981.
